This is an account of results in PubChem BioAssay (NCI).

Holding throughout (assay): NCI-60 one-dose screen, 48 h (100 = growth as untreated, 0 = no growth, -100 = all killed)
The subject of assay [1] is HCT-15 colon. The conditions noted are these: 10 µM unless noted.
For assay [2], the system named is HT29 colon. The conditions noted are these: 10 µM unless noted.
Assay [3] concerns SNB-75 CNS. The conditions noted are these: 10 µM unless noted.
For assay [4], the system named is SNB-19 CNS. The conditions noted are these: 10 µM unless noted.
For assay [5], the system named is PC-3 prostate. As to conditions: 10 µM unless noted.
The test system of assay [6] is SK-MEL-5 melanoma. The conditions noted are these: 10 µM unless noted.
Assay [7] concerns UACC-62 melanoma. The conditions noted are these: 10 µM unless noted.
Assay [8] has as its system SK-MEL-28 melanoma. As to conditions: 10 µM unless noted.
In assay [9] the test system is SK-MEL-2 melanoma. As to conditions: 10 µM unless noted.
For assay [10], the system named is SN12C renal. As to conditions: 10 µM unless noted.
Assay [11] deals with TK-10 renal. As to conditions: 10 µM unless noted.
Assay [12] relates to CAKI-1 renal. As to conditions: 10 µM unless noted.
For assay [13], the system named is A498 renal. As to conditions: 10 µM unless noted.
The test system of assay [14] is CCRF-CEM leukemia. The conditions noted are these: 10 µM.
In assay [15] the test system is MOLT-4 leukemia. As to conditions: 10 µM unless noted.
Assay [16] relates to U251 CNS. As to conditions: 10 µM unless noted.
In assay [17] the test system is UO-31 renal. As to conditions: 10 µM unless noted.
In assay [18] the test system is ACHN renal. As to conditions: 10 µM unless noted.

“And” between values parts separate entries of the source, which are not always exact repeats. Equal values may be shown once. This is part of a sample that, as a whole, favours compounds with a hit. Of some 83,000 tested, about 20% had one in any assay.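 Single-dose data. Exposure time 48 hours. Values below 10 considered active.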 Values without a mark were called inactive. The source made the active and inactive calls.

Regarding `COc1ccc(Nc2ccc3ccccc3c2)cc1`, the growth in [1] was 78.2%; in [2] it was 64.9%; in assay [3], 64.3%; in assay [4] it was 79.5%; in assay [5], 71.5%; in assay [6], 73.8%. In addition, the growth was 62.1% in assay [7]; 89.8% in assay [8]; 67.2% in assay [9]; 76.9% in [10]; 77.2% in assay [11]; 52.3% in assay [12]. In addition, the growth in [13] is 52.8%; in assay [14] it was 56.9%; in [15], 71.5%.

As for `O=C1OC(c2ccccc2)=N/C1=C\c1ccccc1`, the growth was 105% in assay [1]; 113% in assay [2]; 83% in assay [3]; 98.9% in [4]; 91% in assay [16]; 95.9% in assay [5]. Further, the growth in assay [6] is 97.7%; in assay [7], 101%; in [8] it was 108%; in assay [9] it was 116%; in assay [10] it was 102%; in assay [11] it was 117%. The growth in assay [12] was 110%; in assay [14], 100%; in assay [15], 105%.

Regarding `CC(=O)Nc1ccc(S(N)(=O)=O)cc1`, the growth is 107% and 93.5% in [1]; 106% and 96.8% in assay [2]; 107% and 92.5% in assay [3]; 98.3% and 107% in assay [4]; 93% and 96.2% in [16]; 81.2% and 99.1% in assay [5]. Further, the growth in [6] was 93.2% and 101%; in [7], 99.8%; in [8], 107% and 110%; in assay [9], 109% and 110%; in [10], 97.5% and 102%; in assay [11], 101%. The growth in assay [12] was 108% and 93.2%; in assay [13], 85.8% and 101%; in [14] it was 93.2% and 100%; in [15], 103% and 98.8%.

On to `O=C1OC(C(O)C(O)CO)C(O)=C1O` (stereo not given), for which the growth in assay [1] is 99.8% and 100%; in assay [2] it was 102% and 96.4%; in assay [3] it was 100% and 90.4%; in assay [4], 100% and 98.4%; in assay [16] it was 104% and 92.5%; in assay [5] it was 93.2% and 85.3%. Further, the growth in [6] is 97.2% and 106%; in [7], 103% and 99.8%; in assay [8], 118% and 107%; in assay [9] it was 92.9% and 101%; in [10] it was 107% and 101%; in [17], 104% and 94.2%. Also, the growth was 124% and 100% in assay [11]; 104% and 102% in [12]; 102% and 101% in assay [14]; 121% and 105% in assay [15].

`CC1CCC2(OC1)OC1CC3C4CC=C5CC(O)CCC5(C)C4CCC3(C)C1C2C` (stereo not given): the growth was 105% in [1]; 108% in assay [2]; 83% in assay [3]; 96.1% in [4]; 94.8% in assay [16]; 96.4% in [5]. Further, the growth in assay [6] is 105%; in assay [7] it was 90.6%; in assay [8], 115%; in [9], 122%; in [10] it was 100%; in [11], 101%. Besides, the growth in assay [14] was -55.7% (active); in assay [15], 102%.

For the molecule `Cc1cc2ccccc2cn1`, the growth in assay [1] was 104% and 105%; in assay [2], 109% and 102%; in assay [3], 92.9% and 83.1%; in assay [4], 95.3% and 97.7%; in assay [16], 99.4% and 103%; in assay [5] it was 95.3% and 96%. Besides, the growth in [6] is 101% and 109%; in assay [7] it was 92.5% and 95.2%; in [8] it was 109% and 200%; in assay [9], 107%; in [10] it was 94% and 104%; in assay [11] it was 103% and 93.4%. Besides, the growth in assay [18] is 107% and 102%; in assay [12], 100% and 67.8%; in assay [13], 100% and 197%; in [14], 102% and 120%; in assay [15] it was 112% and 88.7%.

As for `Brc1ccc(SSc2ccc(Br)cc2)cc1`, the growth in assay [1] was 77.3%; in [2], 97.2%; in [3], 77.2%; in [4] it was 87.9%; in assay [16] it was 65.8%; in assay [5], 39.7%. For the same molecule, the growth in assay [6] was 54.7%; in assay [7], 96.9%; in assay [8], 97.6%; in assay [9], 101%; in assay [10], 63.8%; in assay [17] it was 49.6%. The growth in assay [11] was 97.1%; in assay [18], 109%; in assay [12], 106%; in assay [14], 8.01% (active); in assay [15] it was 4.43% (active).

Turning to `CC(C)NC(=O)N/C=C(\C#N)C(N)=O`, the growth in assay [1] is 101%; in assay [2] it was 107%; in assay [3] it was 83.2%; in assay [4] it was 110%; in assay [16] it was 114%; in assay [5], 94.9%. The growth in assay [6] is 101%; in assay [7], 101%; in assay [8], 100%; in assay [9], 101%; in [10], 99.1%; in [11] it was 99.7%. The growth in [12] is 81.5%; in assay [14], 114%; in assay [15], 106%.
